Assay results reported in PubChem BioAssay (NCATS).
Values joined by “and” are separate entries in the source; they are usually repeats but may differ in a detail not shown here. Equal values may be shown once. Inconclusive results are not listed. A call without a number means that no potency is given here. Values without a mark were called inactive. Active and inactive are the calls of the source. Calls follow the shape of the dose curve; as a rule, active = well fitted curve in the direction sought with a large enough effect; inconclusive = small, poorly fitted or top-dose-only effect, or another doubt; inactive = no such curve, though single readings can be large; an effect the other way counts as inactive or inconclusive. Where a SMILES comes first, the peptide text is derived from it. [ ]: non-standard residue; d: D form. The star is where a group is joined. Sta = CC(C)C[C@H](N)[C@@H](O)CC(=O)O; Isovaleryl = CC(C)CC(=O)*

Tests used:
[1] = biological target: Cytochrome P450 3A7 (Homo sapiens) (UniProt P24462); assay: Cytochrome P450 family 3 subfamily A member 7 (CYP3A7) small molecule antagonists: luciferase biochemical qHTS assay (AID 1963596); also: nearly all actives have a fitted effect of over 40% in size
Procedure, shortened: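 Luminescence read-out (relative luminescence units) after 20 min with detection reagent, which stops the reaction. Enzyme, proluciferin substrate and compound preincubated 10 min, RT; NADPH regeneration system then started 1 h reaction. Ketoconazole as positive control.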

[2] = Viability qHTS for spleen associated tyrosine kinase inhibitor (SYKi) naive MV4-11 cells (AID 1963823); also: nearly all actives have a fitted effect of over 40% in size; also: potency is read from the fitted curve at half-maximal effect
Procedure, shortened: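 Compounds were dispensed acoustically onto plates, MV4-11 cells (SYKi-naive) added at 500 per well, and plates incubated 72 hr at 37 C. CellTiter-Glo was added and luminescence measured after 10 min.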

[3] = Viability qHTS for spleen associated tyrosine kinase inhibitor (SYKi) drug resistant MV4-11 cells (AID 1963824); also: nearly all actives have a fitted effect of over 35% in size; also: potency is read from the fitted curve at half-maximal effect
Procedure, shortened: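 SYK inhibitor-resistant MV4-11 AML cells, 500 per well, added to predispensed compounds and incubated 72 hr at 37 C, 5% CO2. Viability measured by CellTiter-Glo luminescence after 10 min at room temperature.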

[4] = Quantitative highthroughput screen to assess conditional lethalithy of NOMO1 cells grown in RPMI1640 with untreated serum (RPMI+s) (AID 1963876); also: nearly all actives have a fitted effect of over 35% in size; also: potency is read from the fitted curve at half-maximal effect
Procedure, shortened: (§1)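 Each medium arm—HPLM with 10% dialyzed FBS, or RPMI1640 with 5 mM glucose and 10% untreated or dialyzed FBS—was screened against an 11-point, 3-fold compound titration for 48 h at 37 °C, with CellTiter-Glo luminescence as endpoint.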

[5] = Quantitative highthroughput screen to assess conditional lethalithy of NOMO1 cells grown in RPMI1640 with dialyzed fetal bovine serum (RPMI+ds) (AID 1963877); also: nearly all actives have a fitted effect of over 30% in size; also: potency is read from the fitted curve at half-maximal effect; as to Viability: series mostly up to about 46 µM
Procedure, shortened: as §1

[6] = Quantitative highthroughput screen to assess conditional lethalithy of NOMO1 cells grown in Human Plasma-Like Medium with dialyzed fetal bovine serum (HPLM+ds) (AID 1963878); also: nearly all actives have a fitted effect of over 35% in size; also: potency is read from the fitted curve at half-maximal effect
Procedure, shortened: as §1

[7] = Quantitative highthroughput screen to assess conditional lethalithy of P12 Ichikawa cells grown in Human Plasma-Like Medium with dialyzed fetal bovine serum (HPLM+ds) (AID 1963879); details: Potency: viability; also: nearly all actives have a fitted effect of over 35% in size; also: potency is read from the fitted curve at half-maximal effect; as to Viability: series mostly up to about 46 µM
Procedure, shortened: as §1

[8] = Quantitative highthroughput screen to assess conditional lethalithy of P12 Ichikawa cells grown in RPMI1640 with dialyzed fetal bovine serum (RPMI+ds) (AID 1963880); details: Potency: P12-Ichikawa viability; also: nearly all actives have a fitted effect of over 35% in size; also: potency is read from the fitted curve at half-maximal effect
Procedure, shortened: as §1

[9] = Quantitative highthroughput screen to assess conditional lethalithy of P12 Ichikawa cells grown in RPMI1640 with untreated serum (RPMI+s) (AID 1963881); details: Potency: viability; also: nearly all actives have a fitted effect of over 35% in size; also: potency is read from the fitted curve at half-maximal effect; as to Viability: series mostly up to about 46 µM
Procedure, shortened: as §1

[10] = Quantitative highthroughput screen to assess conditional lethalithy of SEM cells grown in Human Plasma-Like Medium with dialyzed fetal bovine serum (HPLM+ds) (AID 1963882); also: nearly all actives have a fitted effect of over 35% in size; also: potency is read from the fitted curve at half-maximal effect; as to Viability: series mostly up to about 46 µM
Procedure, shortened: as §1

[11] = Cellular viability qHTS for adrenocortical cancer (ACC) cell line SW-13 (AID 1963989); details: SW-13 ACC cells viability, CellTiter-Glo, 48 h; activity (max response): stronger effect = lower value; also: nearly all actives have a fitted effect of over 65% in size; also: potency is read from the fitted curve at half-maximal effect;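 as to activity (max response): cells grown in serum-free medium with ITS supplement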
Procedure, shortened: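 Here, serum-free SW-13 cultures were dosed up to 46 uM. Following 48 h, ATP-dependent luminescence (CellTiter-Glo) reported viable cells, and logistic modeling produced IC50 values.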

[12] = Cellular viability qHTS for adrenocortical cancer (ACC) cell line NCI-H295R (AID 1963990); also: nearly all actives have a fitted effect of over 60% in size; also: potency is read from the fitted curve at half-maximal effect
Procedure, shortened: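 Viability of NCI-H295R after 48 h of treatment (final up to 46 uM) measured through cellular ATP luminescence.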

[13] = Quantitative highthroughput screen to assess conditional lethalithy of SEM cells grown in RPMI1640 with unreated serum (RPMI+s) (AID 1963883); also: nearly all actives have a fitted effect of over 35% in size; also: potency is read from the fitted curve at half-maximal effect
Procedure, shortened: as §1

[14] = Quantitative highthroughput screen to assess conditional lethalithy of SEM cells grown in RPMI1640 with dialyzed fetal bovine serum (RPMI+ds) (AID 1963884); also: nearly all actives have a fitted effect of over 35% in size; also: potency is read from the fitted curve at half-maximal effect; as to Viability: series mostly up to about 46 µM
Procedure, shortened: as §1

Cytochrome P450 3A7 (Homo sapiens), sequence (P24462 whole entry, looked up): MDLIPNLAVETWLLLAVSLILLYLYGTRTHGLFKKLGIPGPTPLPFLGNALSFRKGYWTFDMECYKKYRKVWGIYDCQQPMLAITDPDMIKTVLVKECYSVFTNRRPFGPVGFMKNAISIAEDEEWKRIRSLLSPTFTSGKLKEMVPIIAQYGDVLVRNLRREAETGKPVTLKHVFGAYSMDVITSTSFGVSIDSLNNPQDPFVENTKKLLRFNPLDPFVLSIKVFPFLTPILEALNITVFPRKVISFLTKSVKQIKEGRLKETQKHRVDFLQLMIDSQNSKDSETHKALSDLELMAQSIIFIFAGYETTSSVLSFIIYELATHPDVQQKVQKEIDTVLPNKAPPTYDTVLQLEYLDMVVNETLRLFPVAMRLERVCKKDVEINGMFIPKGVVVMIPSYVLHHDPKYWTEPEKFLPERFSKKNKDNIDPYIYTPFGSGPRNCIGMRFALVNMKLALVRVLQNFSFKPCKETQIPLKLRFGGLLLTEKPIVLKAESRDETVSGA

O=C(c1ccccn1)c1cnn2c(-c3ccncc3)ccnc12
Potency [1]: inactive
Potency [2]: inactive
Potency [3]: inactive

CCC(C)(C)C1CCc2c(sc(NC(=O)c3ccc(Br)cc3)c2C#N)C1 (stereo not drawn)
Potency [1]: inactive
Potency [2]: inactive
Potency [3]: inactive

COC(=O)[C@H](CC1C=NC=N1)NCC12CC3CC(CC(C3)C1)C2 (stereo partly drawn)
Potency [1]: inactive
Potency [2]: inactive
Potency [3]: inactive

CC1(C)CC(NC(=O)C(=O)Nc2ccc(Br)cc2)CC(C)(C)N1
Potency [1]: inactive
Potency [2]: 3260 nM (active)
Potency [3]: 2590 nM (active)

COc1cc(N2CCOCC2)ccc1Nc1ncc(Cl)c(Nc2ccccc2NS(C)(=O)=O)n1
Potency [1]: inactive
Potency [2]: 103 nM (active)
Potency [3]: 206 nM (active)

Cc1nc(C#Cc2ccnc(Cl)c2)c(C)n1-c1ccc(F)cc1
Potency [1]: inactive
Potency [2]: 8200 nM (active)
Potency [3]: 8200 nM (active)

FC(F)(F)c1cc(C(F)(F)F)c2ccc3nc(-c4nnco4)cn3c2n1
Potency [1]: inactive
Potency [2]: inactive
Potency [3]: inactive

CNC(=O)c1cnn(-c2nc(N)c3ncn([C@@H]4O[C@H](CO)[C@@H](O)[C@H]4O)c3n2)c1
Potency [1]: inactive
Potency [2]: inactive
Potency [3]: inactive

CCOc1ccc(NC(=O)CC(C)O)cc1 (stereo not drawn)
Potency [1]: inactive
Potency [2]: inactive
Potency [3]: inactive

Cc1cn(C[C@H](N)C(=O)O)c(=O)n(Cc2ccsc2C(=O)O)c1=O
Potency [1]: inactive
Potency [2]: inactive
Potency [3]: inactive

CCOC(=O)N1CCC(CN(Cc2ccc(Cl)cc2)Cc2ccc([N+](=O)[O-])s2)C1 (stereo not drawn)
Potency [1]: inactive
Potency [2]: 10300 nM (active)
Potency [3]: 16400 nM (active)

CC1(C)Oc2ncnc(N)c2N=C1c1ccc(C2CCC(CC(=O)O)CC2)cc1 (stereo not drawn)
Potency [1]: inactive
Potency [2]: inactive
Potency [3]: inactive

CN[C@H](CNC(=O)N1CCC[C@@H]([C@@H](OCCNC(=O)OC)c2cccc(Cl)c2)C1)C[C@H]1CCCOC1
Potency [1]: inactive
Potency [2]: inactive
Potency [3]: inactive

COc1ccc(C2(CNC(=O)c3ccc(NC(=O)c4ccco4)cc3)CCOCC2)cc1
Potency [1]: inactive
Potency [2]: inactive
Potency [3]: inactive

O=C(NCc1ccccn1)Nc1nnc(-c2ccco2)o1
Potency [1]: inactive
Potency [2]: inactive
Potency [3]: inactive

NC(=O)c1ccc([N+](=O)[O-])cc1Cl
Potency [1]: inactive
Potency [2]: inactive
Potency [3]: inactive

O=C(COc1ccc(Cl)cc1)NC1CCC(NC(=O)COc2ccc(Cl)cc2)CC1 (stereo not drawn)
Potency [1]: inactive
Potency [2]: inactive
Potency [3]: inactive

CNC(=O)c1cc(Oc2ccc3nc(N[C@@H]4CCCC[C@H]4O)sc3c2)ccn1
Potency [1]: inactive
Potency [2]: 13000 nM (active)
Potency [3]: 11600 nM (active)

CC(C)(C(=O)c1cccnc1)c1cccnc1
Potency [1]: inactive
Potency [2]: inactive
Potency [3]: inactive

c1cc(OCCCN2CCCCC2)ccc1CN1CCCCC1
Potency [1]: inactive
Potency [2]: inactive
Potency [3]: inactive

COC(=O)c1ccc(N2CCN(C)CC2)c(NC(=O)c2cccc(OC)c2)c1
Potency [1]: inactive
Potency [2]: inactive
Potency [3]: inactive

O=C1N(CC2CCCCN2)CCN1c1ccccc1 (stereo not drawn)
Potency [1]: inactive
Potency [2]: inactive
Potency [3]: inactive

Cc1cnn(-c2ccccc2)c1NC(=O)COCc1ccccc1
Potency [1]: inactive
Potency [2]: inactive
Potency [3]: inactive

O=C(NCC1CCN(Cc2cccc(Cl)c2)CC1)[C@@H]1CCCN(c2ncnc3c2nc2n3CCCC2)C1
Potency [1]: inactive
Potency [2]: 2310 nM (active)
Potency [3]: 10300 nM (active)

CN(C)S(=O)(=O)c1ccc(NC(=S)N2CCC(C(O)(c3ccccc3)c3ccccc3)CC2)cc1
Potency [1]: inactive
Potency [2]: 16400 nM (active)
Potency [3]: 18400 nM (active)

O=C(NC1CCN(CC(F)(F)F)CC1)c1ccc(-c2cccc(F)c2)nc1
Potency [1]: inactive
Potency [2]: inactive
Potency [3]: inactive

C=CC(=O)N1CCN(C(=O)c2cc(-c3cc(Cl)ccc3Cl)c(Cl)cc2OC)CC1
Potency [1]: inactive
Potency [2]: 8200 nM (active)
Potency [3]: 6510 nM (active)

CC(C)(C)OC(=O)N1CCC(OCc2nc(-c3ccncc3)no2)CC1
Potency [1]: inactive
Potency [2]: inactive
Potency [3]: inactive

O=P(O)(O)C(O)(Cc1cccnc1)P(=O)(O)O
Potency [1]: inactive
Potency [2]: inactive
Potency [3]: inactive
Potency [4]: inactive
Potency [5]: inactive
Potency [6]: inactive
Potency [7]: inactive
Potency [8]: inactive
Potency [9]: inactive
Potency [10]: inactive
activity (max response) [11]: 11.3% and 10.6%
Potency [12]: inactive

CC(C)CC(=O)N[C@H](C(=O)N[C@H](C(=O)N[C@@H](CC(C)C)[C@@H](O)CC(=O)N[C@@H](C)C(=O)N[C@@H](CC(C)C)[C@@H](O)CC(=O)O)C(C)C)C(C)C (Isovaleryl-VV[Sta]A[Sta]-OH)
Potency [1]: inactive
Potency [2]: inactive
Potency [3]: inactive
Potency [4]: inactive
Potency [5]: inactive
Potency [6]: inactive
Potency [7]: inactive
Potency [8]: inactive
Potency [9]: inactive
Potency [13]: 26400 nM (active)
activity (max response) [11]: 4.2% and -6.21%
Potency [12]: inactive

COC[C@H](NC(=O)c1cnc(C)s1)C(=O)N[C@@H](COC)C(=O)N[C@@H](Cc1ccccc1)C(=O)[C@@]1(C)CO1
Potency [1]: inactive
Potency [2]: 66.1 nM (active)
Potency [3]: 83.3 nM (active)
Potency [4]: 469 nM (active)
Potency [5]: 469 nM (active)
Potency [6]: 332 nM (active)
Potency [7]: 235 nM (active)
Potency [8]: 235 nM (active)
Potency [9]: 264 nM (active)
Potency [10]: 93.5 nM (active)
Potency [13]: 83.3 nM (active)
Potency [14]: 83.3 nM (active)
Potency [11]: 316 nM (active)
Potency [12]: 282 nM (active)

Nc1nnc(-c2cccc(Cl)c2Cl)c(N)n1
Potency [1]: inactive
Potency [2]: inactive
Potency [3]: inactive
Potency [4]: inactive
Potency [5]: inactive
Potency [6]: inactive
Potency [8]: inactive
Potency [10]: inactive
Potency [13]: inactive
Potency [14]: inactive
activity (max response) [11]: 1.68% and 0.0596%
Potency [12]: inactive

O=C(O)CSCC(=O)NC1CCSC1=O (stereo not drawn)
Potency [1]: inactive
Potency [2]: inactive
Potency [3]: inactive
Potency [4]: inactive
Potency [5]: inactive
Potency [6]: inactive
Potency [7]: inactive
Potency [8]: inactive
Potency [9]: inactive
Potency [10]: inactive
Potency [13]: inactive
Potency [14]: inactive
activity (max response) [11]: 1.69% and -8.03%
Potency [12]: inactive
